We go through 18 compounds from PubChem BioAssay (NCATS).

Structures are written as SMILES. Results filed as inconclusive are left out. Active and inactive are the calls of the source. Calls come from the whole dose curve; as a rule, active = well fitted curve in the direction sought with a large enough effect; inconclusive = small, poorly fitted or top-dose-only effect, or another doubt; inactive = no such curve, though single readings can be large; an effect the other way counts as inactive or inconclusive.

Test [1] can be described thus: Quantitative High-Throughput drug screen in 47 multiple myeloma cell lines against the NCATS MIPE library collection: EJM_DSMZ cell viability assay (AID 1918926; note: nearly all actives have a fitted effect of over 30% in size). The method in brief:
(§1)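 Luminescent ATP measurement with CellTiter-Glo gives viability, scaled between DMSO-only wells (100%) and media-only wells (0%). Cells, 500 per well, faced library compounds for 48 hours at 37C.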

The nature of test [2]: Quantitative High-Throughput drug screen in 47 multiple myeloma cell lines against the NCATS MIPE library collection: AMO1_DSMZ cell viability assay (AID 1918927; note: nearly all actives have a fitted effect of over 30% in size). The method in brief: as §1
Test [3] is described as follows: Quantitative High-Throughput drug screen in 47 multiple myeloma cell lines against the NCATS MIPE library collection: ARP1_JJKsccF8 cell viability assay (AID 1918928; note: nearly all actives have a fitted effect of over 40% in size). In short, it runs like this:
(§2)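 500 cells/well; MIPE 4.0 library pinned in; 48 h, 37 °C, 5% CO2; CellTiter-Glo ATP luminescence. Controls: DMSO = 100% viability, medium only = 0%.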

Test [4] can be described thus: Quantitative High-Throughput drug screen in 47 multiple myeloma cell lines against the NCATS MIPE library collection: ARD_JJKsccE7 cell viability assay (AID 1918929). In short, it runs like this: as §1
Test [5] can be described thus: Quantitative High-Throughput drug screen in 47 multiple myeloma cell lines against the NCATS MIPE library collection: Karpas620_DSMZ cell viability assay (AID 1918959). Note: nearly all actives have a fitted effect of over 30% in size. In short, it runs like this: (§3)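 We plated 500 myeloma cells per well, pinned in MIPE 4.0 compounds, and incubated for 48 hours at 37C. ATP was then quantified with CellTiter-Glo, with DMSO and media-only wells defining 100% and 0%.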

Test [6] in a line: Quantitative High-Throughput drug screen in 47 multiple myeloma cell lines against the NCATS MIPE library collection: KMM1_JCRB cell viability assay (AID 1918960). Note: nearly all actives have a fitted effect of over 30% in size. In short, it runs like this:
as §2

Test [7] in a line: Quantitative High-Throughput drug screen in 47 multiple myeloma cell lines against the NCATS MIPE library collection: Karpas417_ECACC cell viability assay (AID 1918961). The following applies: Karpas417 myeloma viability, CellTiter-Glo ATP luminescence, 48 h; viability (% of DMSO): at 45.8 µM (top of the series). The method in brief:
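Viability readout: CellTiter-Glo luminescence following 5 min room-temperature incubation with reagent. Prior exposure: 48 h, 37C, humidified 5% CO2, 500 cells per well.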
(In general: In ATP-based viability assays light output follows the ATP content of the culture.)

Test [8] in a line: Quantitative High-Throughput drug screen in 47 multiple myeloma cell lines against the NCATS MIPE library collection: JIM3_ECACC cell viability assay (AID 1918963; note: nearly all actives have a fitted effect of over 35% in size). In short, it runs like this: as §3
Test [9] can be described thus: Quantitative High-Throughput drug screen in 47 multiple myeloma cell lines against the NCATS MIPE library collection: KHM11_PLB cell viability assay (AID 1918962). Note: nearly all actives have a fitted effect of over 35% in size. The method in brief: as §3
Test [10] can be described thus: Quantitative High-Throughput drug screen in 47 multiple myeloma cell lines against the NCATS MIPE library collection: JIM1_ECACC cell viability assay (AID 1918964). In short, it runs like this:
as §1
Potency is the fitted concentration of half-maximal effect.

As for `NC1CCC(Nc2nc(Nc3ccc(C(=O)N4CCCCC4)cc3)c3ncn(-c4cccc(F)c4)c3n2)CC1` (stereo not drawn), the Potency result in test [1], in test [2], in test [3], in test [4], in test [5] and in test [6] was “inactive” in each case. The Potency entry in test [7] and in test [8] was “inactive” in each case.
For `COc1cc2ncnc(Nc3ccc(F)c(Cl)c3)c2cc1OCCCN1CCOCC1`, the Potency in test [1] was 6.05 µM (active); in test [2], 4.81 µM (active); in test [3] it was 48.1 µM (active); in [4], 12.1 µM (active); in test [5], 6.79 µM (active); in [6] it was 8.55 µM (active). In addition, the Potency in test [7] was 3.4 µM (active); in [9] it was 3.4 µM (active); in test [8] it was 13.6 µM (active); in [10], 5.4 µM (active).
On to `c1ccc2c(-c3cnn4cc(-c5ccc(N6CCNCC6)cc5)cnc34)ccnc2c1`, for which the Potency in [1] is 11.8 µM (active).
Turning to `CN(C)c1cc(NC(=O)CNC(C)(C)C)c(O)c2c1C[C@@H]1C[C@H]3[C@H](N(C)C)C(=O)C(C(N)=O)=C(O)[C@@]3(O)C(=O)C1=C2O`, the Potency result in test [1], in test [2], in test [3], in test [4], in test [5] and in test [6] was “inactive” in each case. Further, the Potency entry in test [7] and in test [9] was “inactive” in each case.
On to `CN(C)CCC=C1c2ccccc2COc2ccc(CC(=O)O)cc21`, for which the Potency entry in test [1], in test [2], in test [3], in test [4], in test [5] and in test [8] was “inactive” each time. In addition, the Potency result in test [10] is “inactive”.
As to `CC(C)(Cc1ccc2ccccc2c1)NC[C@@H](O)COc1cccc(Cl)c1C#N`, the Potency result in test [1], in test [2], in test [3], in [4], in [5] and in [6] was “inactive” throughout. For the same compound, the Potency result in [8] is “inactive”.
As for `O=c1[nH]cnc2c1ncn2[C@H]1CC[C@@H](CO)O1`, the Potency entry in [1], in test [2], in [3], in test [5], in [6] and in test [9] was “inactive” in each case. In [10], the Potency result is “inactive”.
`O=C(O)CCC1CCC(c2cc(F)ccc2F)(S(=O)(=O)c2ccc(Cl)cc2)CC1` (stereo not drawn): the Potency entry in test [1], in test [3] and in [8] was “inactive” in each case. The Potency in test [2] was 5.9 µM (active); in test [4] it was 14.8 µM (active); in test [6] it was 16.6 µM (active).
For `CCNc1cc(NC2CCC(O)CC2)nc(Nc2ccc3c(ccn3Cc3ccccc3)c2)n1` (stereo not drawn), the Potency in test [1] was 18.7 µM (active).
Turning to `Clc1ccc(C(c2ccc(Cl)cc2)n2cc[n+](CC(OCc3ccc(Cl)cc3Cl)c3ccc(Cl)cc3Cl)c2)cc1` (stereo not drawn), the Potency in [1] was 16.6 µM (active); in test [2] it was 16.6 µM (active); in [3], 11.8 µM (active); in test [4] it was 11.8 µM (active); in test [5], 9.35 µM (active); in [6], 8.33 µM (active). Further, the Potency in test [7] is 8.33 µM (active); in [9] it was 10.5 µM (active); in test [8], 16.6 µM (active); in test [10], 8.33 µM (active).
On to `CCc1ccc(OCc2ccccc2C(=O)Nc2ccc3nc(C)cc(N)c3c2)cc1`, for which the Potency was 7.43 µM (active) in test [1]; 3.32 µM (active) in test [2]; 7.43 µM (active) in test [3]; 2.64 µM (active) in [4]; 1.05 µM (active) in test [5]; 2.64 µM (active) in test [6]. Also, the Potency was 1.87 µM (active) in [7], 2.35 µM (active) in test [9] and 2.64 µM (active) in test [10].
In the case of `CC(C)(C)COc1ccc(-n2cc(C(=O)O)cn2)cc1C#N`, the Potency result in [1], in [2], in [3], in [4], in [5] and in test [6] was “inactive” throughout. The Potency entry in test [9] and in test [8] was “inactive” in each case.
With `CC[C@H]1OC(=O)[C@H](C)[C@@H](O[C@H]2C[C@@](C)(OC)[C@@H](O)[C@H](C)O2)[C@H](C)[C@@H](O[C@@H]2O[C@H](C)C[C@H](N(C)C)[C@@H]2O)[C@](C)(O)C[C@@H](C)CN(C)[C@H](C)[C@@H](O)[C@]1(C)O`, the Potency result in test [1], in test [2], in test [3], in test [4], in test [5] and in test [6] was “inactive” each time. The Potency entry in test [8] was “inactive”.
For the compound `O=C(Nc1c(Cl)cncc1Cl)c1ccc(OC(F)F)c(OCC2CC2)c1`, the Potency result in [1], in test [2], in test [3], in test [4], in test [5] and in [6] was “inactive” in each case. Moreover, the Potency result in [8] was “inactive”.
As to `NS(=O)(=O)c1cccc2c1C(=O)c1cccc(O)c1C2=O`, the Potency was 0.935 µM (active) in [1]; 0.166 µM (active) in test [2]; 0.332 µM (active) in [3]; 0.264 µM (active) in test [4]; 0.148 µM (active) in [5]; 0.264 µM (active) in test [6]. The Potency in test [7] is 0.148 µM (active); in test [9], 0.662 µM (active); in [8] it was 0.187 µM (active); in test [10], 0.209 µM (active).
With `C[C@H](NC(=O)C(=O)Nc1ccccc1C(C)(C)C)C(=O)N[C@@H](CC(=O)O)C(=O)COc1c(F)c(F)cc(F)c1F`, the Potency result in test [1] and in [8] was “inactive” in each case. Moreover, the Potency was 4.69 µM (active) in test [2]; 14.8 µM (active) in test [3]; 1.18 µM (active) in test [4]; 2.64 µM (active) in test [5]; 1.66 µM (active) in [6]; 4.18 µM (active) in [10].
Regarding `c1ccc2c(Cc3c[nH]c4ccccc34)c[nH]c2c1`, the Potency in [1] was 1.48 µM (active); in [2], 8.33 µM (active); in test [3], 20.9 µM (active); in test [5], 9.35 µM (active); in test [9] it was 4.18 µM (active); in [8], 10.5 µM (active). Moreover, the Potency result in test [4] was “inactive”.
On to `O=C(O)C(O)Cc1ccc(O)c(O)c1` (stereo not drawn), for which the Potency in [1] and in test [3] was 23.5 µM (active) in each case. In addition, the Potency result in test [2], in [4], in test [5], in [8] and in test [10] was “inactive” throughout.
